Laboratory results as given in PubChem BioAssay (NCI).
The panel holds about 83,000 compounds, 20% with a hit somewhere; the sample as a whole holds those more often.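 Method: cells in 96-well plates; compound added at one concentration; 48 h incubation; percent growth measured; values under 10 scored active.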 Activity calls are given as the source filed them.

How the values were obtained:
Assay in all cases: NCI-60 one-dose screen, 48 h (100 = growth as untreated, 0 = no growth, -100 = all killed)
Details in all cases: 10 µM unless noted
[1] = test system: HT29 colon
[2] = test system: SNB-75 CNS
[3] = test system: SNB-19 CNS
[4] = test system: U251 CNS
[5] = test system: PC-3 prostate
[6] = test system: SK-MEL-5 melanoma
[7] = test system: UACC-62 melanoma
[8] = test system: LOX IMVI melanoma
[9] = test system: SK-MEL-28 melanoma

Measured: growth

COc1ccc2nc(-c3ccc(OC)c(OC)c3)cc(-c3nnc(SCC(=O)Nc4ccc(C(C)=O)cc4)o3)c2c1
inactive: [1] 105% | [2] 91.6% | [3] 101% | [4] 97.7% | [5] 95% | [6] 94.1% | [7] 102% | [8] 102% | [9] 113%

COc1cc(/C=C/C(=O)/C=C/c2cc3ccc(Cl)cc3n(Cc3ccccc3)c2=O)ccc1O
active: [1] -46.5% | [4] -64.7% | [5] -2.36% | [6] -80.5% | [7] -56% | [8] -90% | [9] 3.48%
inactive: [2] 63.3% | [3] 13.3%

CN(C)CCCn1c2c(c3cc(-c4ccco4)ccc3c1=O)C(=O)c1ccccc1-2
inactive: [1] 21% | [2] 62.4% | [3] 69.2% | [4] 80.4% | [5] 60% | [6] 78.3% | [7] 50.9% | [8] 60.9% | [9] 103%

CC(=O)Oc1c2c(nc3c1c1ccccc1n3Cc1ccccc1)-c1ccccc1C2
inactive: [1] 75.4% | [2] 75.7% | [3] 96.7% | [4] 78.7% | [5] 71.8% | [6] 83.7% | [7] 70.2% | [8] 88.1% | [9] 100%

COc1cc(-c2csc(NC(=O)Nc3cc(Cl)cc(Cl)c3)n2)cc(OC)c1OC
inactive: [1] 21.9% | [5] 10.7% | [6] 54.5% | [9] 30.6%
active: [2] -29.2% | [3] 9% | [4] -80.1% | [7] -62.2% | [8] 6.77%

Cc1c(Cl)cccc1NC(=O)c1sc2nc3c(cc2c1N)CCCCC3
active: [1] 9.15% | [2] 9.95%
inactive: [3] 34.2% | [4] 24.2% | [5] 37.9% | [6] 45.8% | [7] 39.6% | [8] 41.8% | [9] 72.6%

O=C(N/N=C/C[C@@H]1[C@@H](/C=C/[C@@H](O)COc2cccc(Cl)c2)[C@H](O)C[C@@H]1O)c1ccncc1
inactive: [1] 71.1% | [2] 90.5% | [3] 98.1% | [4] 92.9% | [5] 91% | [6] 96.6% | [7] 92.9% | [8] 94.3% | [9] 103%

CC1=C(CCCOC(=O)NCCCl)C2=C(C)C3(CC3)[C@@](C)(O)C(=O)C2=C1
inactive: [1] 31.1% | [2] 58.3% | [4] 54.2% | [5] 38% | [7] 49.9% | [8] 61.1% | [9] 69.3%
active: [6] 7.89%

COc1ccc(Nc2cc(NC(=O)CNc3cc(OC)c(Cl)c(OC)c3Cl)ncn2)cc1
inactive: [1] 80.9% | [2] 81.3% | [3] 96.8% | [4] 88.5% | [5] 57.9% | [6] 85.1% | [7] 62.8% | [8] 57.2% | [9] 84.7%
